This is a sample that favours compounds with a hit; in the whole collection about 8% have one here.
SW480 rereplic: inducers of DNA re-replication in SW480 colon cancer cells; SW480 DNA re-replication, Hoechst DNA content imaging, 48 h; 340,000 compounds, 1.8% hits; Potency, µM (doses to about 46.1 µM), hits mostly activators; further: nearly all actives have a fitted effect of over 55% in size
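DNA re-replication was detected as more nuclei of elevated Hoechst intensity after 48 hr exposure to compound (23 nL pinned per well of 250 cells).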
MCF10A rereplic: inducers of DNA re-replication in MCF 10A breast cells; 350,000 compounds, 2.9% hits; MCF 10A DNA re-replication, Hoechst nuclear intensity, 48 h; AID 624296; Potency, µM (highest dose often 46.1 µM), hits mostly activators; further: nearly all actives have a fitted effect of over 50% in size
KB-3-1 cytotox: kills parental KB-3-1 adenocarcinoma cells; KB-3-1 viability, CellTiter-Glo ATP luminescence, 72 h; Potency, µM (doses to about 46.1 µM), hits mostly cytotoxic; 400,000 compounds, 1.4% hits; further: nearly all actives have a fitted effect of over 60% in size
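KB-3-1 parental drug-naive adenocarcinoma cells in DMEM/10% FBS, incubated 72 h at 37 C with pin-transferred compounds across a concentration series. Viability by CellTiter-Glo luminescence; concentration-response curves fitted after normalization.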
HT1080 IDH1KD tx: kills HT-1080 cells with IDH1 knockdown | 360,000 compounds, 2% hits | Potency, µM (series often up to 46.1 µM), usual class: cytotoxic | HT-1080 IDH1 knockdown viability, ATP luminescence, 48 h
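Knockdown cells (IDH1KD HT-1080) received compounds 2 h after plating at 750 cells/well and were kept 48 h at 37 °C in 5% FBS RPMI. A CellTiter-Glo luminescence read gave % activity for curve fitting.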
HT1080NT lethal: kills 2HG-producing HT-1080-NT fibrosarcoma cells. HT-1080-NT fibrosarcoma viability, CellTiter-Glo ATP luminescence, 48 h. Potency, µM (top dose mostly 46.1 µM), actives largely listed as cytotoxic. 360,000 compounds, 1.6% hits. AID 686970;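 further: NT is the 2HG producing partner of a matched IDH1 knockdown line; nearly all actives have a fitted effect of over 55% in size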
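HT-1080-NT fibrosarcoma cells (2HG-overproducing), 750 cells/well in RPMI with 5% FBS, dosed after 2 h and incubated 48 h at 37C. CellTiter-Glo luminescence normalized to DMSO and no-cell wells; concentration-response curves fitted and classed.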
KB-V1 MDR tox: KB-V1 MDR subline cytotoxicity. KB-V1 MDR cells viability, CellTiter-Glo, 72 h. Potency, µM (top dose mostly 46.1 µM), hits mostly cytotoxic. 400,000 compounds, 3.4% hits. AID 1347076; further: nearly all actives have a fitted effect of over 60% in size
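KB-V1 MDR subline cells in DMEM (phenol-red free, 10% FBS) exposed to compounds in qHTS concentration series for 72 h at 37 degrees C. Viability read by CellTiter-Glo luminescence; concentration-effect curves fitted after normalization and correction.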
Numbers stand for hits; [ ] = another dose, or the depositor's remark. The call rests on the fitted dose curve; in most records, active means well fitted curve in the direction sought with a large enough effect; inconclusive means small, poorly fitted or top-dose-only effect, or another doubt; inactive means no such curve, though single readings can be large; an effect the other way counts as inactive or inconclusive.

Results for COc1ccccc1N1CCN(c2ncnc3onc(C)c23)CC1 ?
KB-3-1 cytotox: inactive; KB-V1 MDR tox: inconclusive

How did COc1ccc(S(=O)(=O)c2c(SC)nn(CC(=O)Nc3ccc(C)c(Cl)c3)c2N)cc1 do in these assays?
KB-3-1 cytotox: inactive; KB-V1 MDR tox: inactive

Results for O=C(CSc1ccccc1)Nc1ccc(-c2nc3ccccc3[nH]2)cc1 ?
SW480 rereplic: inactive; MCF10A rereplic: inconclusive; KB-3-1 cytotox: 20.6µM; HT1080 IDH1KD tx: inconclusive; HT1080NT lethal: 13µM; KB-V1 MDR tox: inconclusive

Results for CC1(c2ccc(OCC#N)cc2)C=C(c2ccc(OCC#N)cc2)n2nc(C(F)(F)F)nc2N1 (centres undefined) ?
SW480 rereplic: inconclusive; MCF10A rereplic: 18µM; KB-3-1 cytotox: inconclusive; HT1080 IDH1KD tx: inconclusive; HT1080NT lethal: inactive; KB-V1 MDR tox: inconclusive

What do the screens show for `Cc1ccc(C)c(N2CCN(C(=O)Nc3ccc4c(c3)N(C)C(=O)CS4)CC2)c1`?
SW480 rereplic: inactive; MCF10A rereplic: inactive; KB-3-1 cytotox: inactive; HT1080 IDH1KD tx: inconclusive; HT1080NT lethal: inactive; KB-V1 MDR tox: inactive

How did CCCSS/C(CCO)=C(/C)N(C=O)Cc1cnc(C)nc1N do in these assays?
SW480 rereplic: inconclusive; MCF10A rereplic: 13.3µM

Results for COc1ccc(CCNC(=O)c2c(C)oc3ncn(CC(C)C)c(=O)c23)c(OC)c1 ?
KB-3-1 cytotox: inactive; KB-V1 MDR tox: inactive

What do the screens show for `Cc1ccc(/C=N/NC(=O)c2nnn(-c3nonc3N)c2CNc2ccccc2)cc1`?
SW480 rereplic: inactive; MCF10A rereplic: inactive; KB-3-1 cytotox: inactive; HT1080 IDH1KD tx: inactive; HT1080NT lethal: inactive; KB-V1 MDR tox: inactive

How did CC(C)(C)OC(=O)N(Cc1ccccc1)Cc1ccccc1OCc1ccc(NC(=O)C2CCC2)cc1 do in these assays?
SW480 rereplic: inconclusive; MCF10A rereplic: inconclusive; KB-3-1 cytotox: inactive; HT1080 IDH1KD tx: inactive; HT1080NT lethal: inactive; KB-V1 MDR tox: inconclusive

How did O=C(NCCc1ccccc1)c1cc(Sc2cccc(Cl)c2)nc2ccccc12 do in these assays?
KB-3-1 cytotox: inactive; KB-V1 MDR tox: inactive

How did CCOc1ccccc1CNS(=O)(=O)c1ccc2c(c1)CCCN2C(C)=O do in these assays?
KB-3-1 cytotox: inactive; KB-V1 MDR tox: inactive

Results for CC12CCC(=O)N1C(C(=O)N1CCN(c3ccccc3)CC1)CS2 (centres undefined) ?
SW480 rereplic: inactive; MCF10A rereplic: inactive; KB-3-1 cytotox: inactive; HT1080 IDH1KD tx: inactive; HT1080NT lethal: inactive; KB-V1 MDR tox: inactive

What do the screens show for `COC(=O)c1ccccc1NC(=O)c1ncoc1-c1ccco1`?
KB-3-1 cytotox: inactive; KB-V1 MDR tox: inactive

Results for CCOC(=O)c1[nH]c2c(c1Cc1ccccc1OC)C(=O)CC(c1ccccc1)C2 (centres undefined) ?
KB-3-1 cytotox: inactive; KB-V1 MDR tox: inactive

How did Cc1nn(Cc2ccc(Cl)cc2)c(C)c1NC(=O)C(c1ccccc1)c1ccccc1 do in these assays?
SW480 rereplic: inactive; MCF10A rereplic: inconclusive; KB-3-1 cytotox: inactive; HT1080 IDH1KD tx: inactive; HT1080NT lethal: inactive; KB-V1 MDR tox: 11.6µM

How did Cc1cnc2c(C)cccc2c1C do in these assays?
KB-3-1 cytotox: inactive; KB-V1 MDR tox: inactive

What do the screens show for `COc1cccc(N2CCN(C(=O)c3ccc(CS(=O)c4ccccc4C)o3)CC2)c1` (centres undefined)?
SW480 rereplic: 5.8µM; MCF10A rereplic: inconclusive; KB-3-1 cytotox: 1µM; HT1080 IDH1KD tx: 0.73µM; HT1080NT lethal: 0.46µM; KB-V1 MDR tox: inconclusive

Results for Cc1c(Cl)c(=O)oc2cc(OC(C)C)ccc12 ?
SW480 rereplic: inactive; MCF10A rereplic: inactive; KB-3-1 cytotox: inactive; HT1080 IDH1KD tx: inactive; HT1080NT lethal: inactive; KB-V1 MDR tox: 21µM

What do the screens show for `O=C(N/N=C/c1ccccc1)c1[nH]c2ccc(Br)cc2c1-c1ccccc1`?
SW480 rereplic: inconclusive; MCF10A rereplic: inconclusive; KB-3-1 cytotox: 0.731µM; HT1080 IDH1KD tx: 0.731µM; HT1080NT lethal: 0.461µM; KB-V1 MDR tox: 0.82µM

What do the screens show for `CCOC(=O)c1sc2ccccc2c1S(=O)(=O)Nc1cccc(C(F)(F)F)c1`?
KB-3-1 cytotox: inactive; KB-V1 MDR tox: inactive

What do the screens show for `O=C(Nc1nc2ccccc2[nH]1)C1CCCO1` (centres undefined)?
SW480 rereplic: inactive; MCF10A rereplic: inconclusive; KB-3-1 cytotox: inactive; HT1080 IDH1KD tx: inactive[9.24 µM]; HT1080NT lethal: inactive; KB-V1 MDR tox: inactive

Results for CCn1c2ccccc2c2cc(/C=N/n3cn[nH]c3=S)ccc21 ?
SW480 rereplic: 3.7µM; MCF10A rereplic: inconclusive; KB-3-1 cytotox: inactive; HT1080 IDH1KD tx: inactive; HT1080NT lethal: inactive; KB-V1 MDR tox: inconclusive

What do the screens show for `Cc1ccc2cc(CCNC(=O)c3ccc(Br)o3)c(=O)[nH]c2c1`?
SW480 rereplic: inactive; MCF10A rereplic: inactive; KB-3-1 cytotox: inconclusive; HT1080 IDH1KD tx: inactive; HT1080NT lethal: inactive; KB-V1 MDR tox: 18µM

How did O=C1c2ccccc2C(=O)N1Cc1cnc(N2CCN(c3ccccc3)CC2)s1 do in these assays?
SW480 rereplic: 18.4µM; MCF10A rereplic: inconclusive; KB-3-1 cytotox: inconclusive; HT1080 IDH1KD tx: inactive; HT1080NT lethal: inactive; KB-V1 MDR tox: inconclusive

Results for NC(=O)COC(=O)c1c2c(nc3ccccc13)CCCC2 ?
SW480 rereplic: inactive; MCF10A rereplic: inactive; KB-3-1 cytotox: inactive; HT1080 IDH1KD tx: inactive; HT1080NT lethal: inactive; KB-V1 MDR tox: inactive

Results for CC1CCN(c2nnc(-c3ccccc3)c3ccccc23)CC1 ?
SW480 rereplic: inactive; MCF10A rereplic: 11µM; KB-3-1 cytotox: inactive; HT1080 IDH1KD tx: inactive; HT1080NT lethal: inactive; KB-V1 MDR tox: inactive

How did Cn1cc(Br)c(C(=O)NN2C(=O)C3C4C=CC(C5CC45)C3C2=O)n1 (centres undefined) do in these assays?
SW480 rereplic: inactive; MCF10A rereplic: inconclusive; KB-3-1 cytotox: inactive; HT1080 IDH1KD tx: inactive; HT1080NT lethal: inactive; KB-V1 MDR tox: inactive

Results for COc1ccc(CCNC(=O)c2nnn(-c3cccc(C)c3)c2N)cc1OC ?
SW480 rereplic: inactive; MCF10A rereplic: inconclusive; KB-3-1 cytotox: inactive; HT1080 IDH1KD tx: inactive; HT1080NT lethal: inactive; KB-V1 MDR tox: 9.2µM

What do the screens show for `CS(=O)(=O)c1ccc2nc(NC(=O)CCS(=O)(=O)c3ccccc3)sc2c1`?
SW480 rereplic: 3.66µM; MCF10A rereplic: 3.26µM; KB-3-1 cytotox: inactive; HT1080 IDH1KD tx: 20.6µM; HT1080NT lethal: inactive; KB-V1 MDR tox: inactive

How did CCOc1cc(C(=S)N2CCOCC2)ccc1OC do in these assays?
SW480 rereplic: inactive; MCF10A rereplic: 13µM; KB-3-1 cytotox: inactive; HT1080 IDH1KD tx: inactive; HT1080NT lethal: inactive; KB-V1 MDR tox: inactive

How did Cc1ccc(C(=O)Nc2cc(-c3nc4ncccc4o3)ccc2C)c(C)c1 do in these assays?
KB-3-1 cytotox: inactive; KB-V1 MDR tox: inactive
